# Laboratory results taken from the supplement of paper PMC6992640.
# Test system: HCI01 (cells of a triple-negative basal-like breast cancer xenograft)
# Test: cell viability of combination (% of vehicle); higher = less cytotoxic
# Details: 1 µM; 72 h; partner dose: 10 nM
# Description: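 PDX cells were treated for 72 h with each drug at 1 µM plus carfilzomib (10 nM; 100 nM for WHIM2). Luciferase viability is expressed as percent of vehicle.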
row,SMILES,cell viability of combination
1,Cc1cc(C(C#N)c2ccc(Cl)cc2)c(Cl)cc1NC(=O)c1cc(I)cc(I)c1[O-].[Na+] (stereo not given) [Closantel Sodium] + CC(C)C[C@H](NC(=O)[C@H](CCc1ccccc1)NC(=O)CN1CCOCC1)C(=O)N[C@@H](Cc1ccccc1)C(=O)N[C@@H](CC(C)C)C(=O)[C@@]1(C)CO1 [Carfilzomib],68.9
2,CCCCCCCCCCCCCCCC[N+](C)(C)C.[Br-] [Cetrimonium Bromide (CTAB)] + CC(C)C[C@H](NC(=O)[C@H](CCc1ccccc1)NC(=O)CN1CCOCC1)C(=O)N[C@@H](Cc1ccccc1)C(=O)N[C@@H](CC(C)C)C(=O)[C@@]1(C)CO1 [Carfilzomib],72.8
3,CCCCCCCCCCCC[N+](C)(C)CCOc1ccccc1.[Br-] [Domiphen Bromide] + CC(C)C[C@H](NC(=O)[C@H](CCc1ccccc1)NC(=O)CN1CCOCC1)C(=O)N[C@@H](Cc1ccccc1)C(=O)N[C@@H](CC(C)C)C(=O)[C@@]1(C)CO1 [Carfilzomib],71.1
4,CCCCCCCCCCCCCCCC[n+]1ccccc1.[Cl-] [Cetylpyridinium Chloride] + CC(C)C[C@H](NC(=O)[C@H](CCc1ccccc1)NC(=O)CN1CCOCC1)C(=O)N[C@@H](Cc1ccccc1)C(=O)N[C@@H](CC(C)C)C(=O)[C@@]1(C)CO1 [Carfilzomib],77
5,Cc1cc(C(C#N)c2ccc(Cl)cc2)c(Cl)cc1NC(=O)c1cc(I)cc(I)c1O (stereo not given) [Closantel] + CC(C)C[C@H](NC(=O)[C@H](CCc1ccccc1)NC(=O)CN1CCOCC1)C(=O)N[C@@H](Cc1ccccc1)C(=O)N[C@@H](CC(C)C)C(=O)[C@@]1(C)CO1 [Carfilzomib],70.3
